About 3,800 (1.1%) of roughly 360,000 compounds were called active. This is one part of a sample in which actives are shown more often than they occur. A number with no mark means an inactive call.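 Rule for the calls: active = compounds causing at least 50% loss of cell viability in the single-dose screen, relative to plate controls; inactive = the rest.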

A short description of the experiment: TRAIL-exposed caspase-8 expressing cell killing – NB7+C8 cells, ATPlite luminescence, TRAIL sensitizer project, primary screen (AID 624354). The conditions noted are these: at 10 µM, stronger effect = higher value. For orientation: In ATP-based viability assays light output follows the ATP content of the culture.
With `O=C(CNC(=O)C(c1ccccc1)c1ccccc1)N/N=C\c1ccc2c(c1)OCO2`, the inhibition (viability loss, TRAIL sensitization) was 9.36%.
The same measure for `Cc1ccc(C(=O)Nc2ccc(C)c(S(=O)(=O)N(C)C)c2)s1`: 61.7% (active); for `Cc1cccc(CC2(O)C(=O)Nc3ccccc32)n1` (centres undefined): -8.54%; for `CC(C)NC(=O)CSc1nnc(COc2ccccc2Cl)o1`: 11.2%.
For the molecule `CC(C)(C)CC(=O)Nc1nc(C(N)Cc2ccc(C(F)(F)F)cc2)cs1` (centres undefined), the inhibition (viability loss, TRAIL sensitization) was -0.292%.
As to `Cc1ccc(S(=O)(=O)N[C@H]2CCC[C@@H]2O)cc1`, the inhibition (viability loss, TRAIL sensitization) was 1.92%.
As to `O=C(CSC(=S)N1CCOCC1)c1ccccc1`, the inhibition (viability loss, TRAIL sensitization) was 57.5% (active).
To `CCCC(O)(CCC)C(=O)NN(C(=O)CCl)c1cccc(C)c1` belongs 5.97%.
On to `CCc1ccc(CNC(=O)C2CCN(c3nnc(C)c4c(C)n(-c5ccc(C)cc5)nc34)CC2)cc1`, for which the inhibition (viability loss, TRAIL sensitization) is 84.7% (active).
As for `CC(=O)Nc1cccc(C(=O)OCN2C(=O)c3ccccc3C2=O)c1`, the inhibition (viability loss, TRAIL sensitization) was -5.54%.
To `CC1(C)CC(N2CCN(C(c3ccccc3)c3ccccc3)CC2)=CC(=[N+]2CCCCC2)C1` belongs 53.6% (active); to `COc1ccc(C(=O)CCC(=O)Nc2cccnc2)c(OC)c1`, 7.09%; to `Cc1cnc(NC(=O)Cn2cnc3c2c(=O)n(C)c(=O)n3C)s1`, -2.16%.
Turning to `Cc1ccc(/C=N/NC(=O)C2=NNC(c3ccccc3)(c3ccccc3)C2)c(O)c1`, the inhibition (viability loss, TRAIL sensitization) was 20.2%.
On to `CS(=O)(=O)c1ccc2c(c1)SC1=NC(=O)/C(=C/c3ccco3)C(=N)N12`, for which the inhibition (viability loss, TRAIL sensitization) is 11.3%.
In the case of `Cn1c(NC(=O)c2ccccc2)nc2ccccc21`, the inhibition (viability loss, TRAIL sensitization) is 49.5% (active).
For `O=C(/C=C/c1ccc(Cl)cc1)NCCCn1ccnc1`, the inhibition (viability loss, TRAIL sensitization) is -4.39%.
The same measure for `N#CCCN(C(=O)Nc1ccc(Cl)c(Cl)c1)C1CCCCC1`: 7.87%.
The same measure for `CC(C#N)OC(=O)c1cccnc1SCC(=O)Nc1ccc2c(c1)OCO2` (centres undefined): 4.56%; for `COC(=O)c1sc(SC)c(S(=O)(=O)C(C)C)c1N/N=C(\C#N)S(=O)(=O)c1ccccn1`: -10.6%.
Consider `Fc1ccc(/C=N/Nc2nc(-c3cccnc3)nc3ccccc23)cc1`, for which the inhibition (viability loss, TRAIL sensitization) is 50.2% (active).
Regarding `CCOC(=O)C1=C(C)OC(N)=C(C#N)C1c1cncc(-c2ccc(F)cc2)c1` (centres undefined), the inhibition (viability loss, TRAIL sensitization) was -2.49%.
The same measure for `COc1cccc(/C=N\NC(=O)C2=NNC(=O)C2C)c1O` (centres undefined): 61.6% (active); for `Cc1ccc(-c2nc(-c3cccnc3)sc2CC(=O)Nc2ccc(C)c(Cl)c2)cc1`: 18.7%.
To `COc1ccc(N2CC(C(=O)N[C@@H](C)C(=O)N3CCCCC3)CC2=O)cc1` (some centres undefined) belongs 5.67%; to `COc1ccc(OC)c(Cc2cnc3nc(N)nc(N)c3c2C)c1`, 84% (active).
On to `COc1cccc(NC(=O)CN(C)CC(=O)c2c(N)n(Cc3ccccc3)c(=O)n(C)c2=O)c1`, for which the inhibition (viability loss, TRAIL sensitization) was -2.67%.
In the case of `Cc1nc2cc(NC(=O)Nc3cccc(F)c3)ccc2n1C`, the inhibition (viability loss, TRAIL sensitization) was 63.6% (active).
`O=C(NCc1ccc(Cl)cc1)c1cc2c(nc3sccn32)s1`: the inhibition (viability loss, TRAIL sensitization) is 0.401%.
As for `CCCCc1nc(NCCN)c(C#N)c2c1CSC(C)(C)C2`, the inhibition (viability loss, TRAIL sensitization) is 57.7% (active).
As to `Cc1ccc2nc(-c3ccc(Br)cc3)cn2c1`, the inhibition (viability loss, TRAIL sensitization) is 67.2% (active).
To `Cc1ccnc(NC(=O)c2ccoc2C)c1` belongs 11.1%; to `COCCN(C(=O)CSCc1ccc(C)cc1)c1c(N)n(CC(C)C)c(=O)[nH]c1=O`, -0.426%.
On to `CCCN1C(=O)C(NC(C)=O)c2cc(OC)ccc21` (centres undefined), for which the inhibition (viability loss, TRAIL sensitization) is -4.35%.
With `Cn1c(=O)[nH]c(=O)c2c1[nH]c(=S)n2Cc1ccccc1`, the inhibition (viability loss, TRAIL sensitization) was 7.43%.
As to `Cc1oc2c(c1C(=O)N1CCOCC1)C(=O)c1ccccc1C2=O`, the inhibition (viability loss, TRAIL sensitization) was 88.8% (active).
With `COc1ccc(NC(=O)C2(C)Cc3c(-c4cccc(NC(C)=O)c4)ccnc3O2)cc1OC` (centres undefined), the inhibition (viability loss, TRAIL sensitization) was 4.61%.
Turning to `CCOC(=O)C(=Cc1ccccc1)C(=O)c1ccccc1`, the inhibition (viability loss, TRAIL sensitization) is 18.2%.
Turning to `CCOc1ccc(N(CC(=O)NC2CCCCCC2)S(=O)(=O)c2c(C)[nH]c(=O)[nH]c2=O)cc1`, the inhibition (viability loss, TRAIL sensitization) was 11.6%.
Turning to `COC(=O)C1=C[C@@H](C(=O)OC)[C@@H]2C3=C(C(=O)[C@]2(C)NC(=O)c2ccccc2)[C@H](C)n2c(=O)n(C)c(=O)n2[C@@H]3C1`, the inhibition (viability loss, TRAIL sensitization) was -3.47%.
For `O=C1COc2c1ccc(O)c2O`, the inhibition (viability loss, TRAIL sensitization) was -11.8%.
To `CC(=O)c1sc(NC(=O)c2ccc(C)cc2)nc1C` belongs 68.3% (active); to `CCn1cc(C(=O)NCC(=O)NC(C)(C)CO)c(=O)c2cc3c(cc21)OCO3`, -16.5%.
For `CCOC(=O)C1CCN(C(=O)C2CCN(S(=O)(=O)CC)CC2)CC1`, the inhibition (viability loss, TRAIL sensitization) was -7.6%.
As to `O=C(Nc1nc2ccccc2s1)c1ccc2c(c1)OCO2`, the inhibition (viability loss, TRAIL sensitization) is 74.6% (active).
The same measure for `CCOc1ccc(C(C)=O)cc1COC(=O)CNC(=O)c1cccs1`: -4.84%; for `CCCc1nn2c(=O)cc(CSCC(=O)Nc3cccc(C)c3)nc2s1`: -0.888%.
The same measure for `CCOC(=O)N1CCN(C(=O)COC(=O)c2cccc(S(C)(=O)=O)c2)CC1`: -12.4%; for `CC(=O)c1cccc(-c2cnc3c(NC=O)cc(-c4ccc(N(C)C)cc4)cn23)c1`: 17.5%; for `Cc1ccc(-c2ccnc3[nH]n(-c4ccccc4)c(=O)c23)cc1`: -11.3%.
Regarding `CCOC(=O)c1c(NC(=O)CCl)sc(C(=O)N(CC)CC)c1C`, the inhibition (viability loss, TRAIL sensitization) was 92.5% (active).
Regarding `CCOC(=O)c1c(C)oc(C)c(C(=O)OCC)c1=O`, the inhibition (viability loss, TRAIL sensitization) is -19.5%.
The same measure for `COCCN(C(=O)c1ccco1)c1nnc(-c2ccc(OC)cc2)s1`: 15.7%; for `Cc1ccc(C(=O)NNC2=Nc3cc([N+](=O)[O-])ccc3OC2)cc1`: -18%; for `Cc1ccc2nc(-c3ccncc3)cc(C(=O)Nc3ccncc3)c2c1`: 54% (active).
To `COc1ccc(C2SCCN2S(=O)(=O)c2ccccc2)cc1OC` (centres undefined) belongs 0.617%; to `COc1cc(-c2nc(S(=O)(=O)c3ccc(Cl)cc3)c(N(C)C)o2)cc(OC)c1OC`, -2.14%; to `Cc1ccc2cccc(OCCCOc3ccccc3CO)c2n1`, -4.7%.
As to `O=C(NCCc1ccccn1)c1nc(Cn2cc([N+](=O)[O-])cn2)no1`, the inhibition (viability loss, TRAIL sensitization) is 2.01%.
The same measure for `COc1cc(C)c(CN2CCN(C(=O)CCC(=O)c3ccc(C)s3)CC2)cc1OC`: 16.8%.
Turning to `COc1ccc(Br)cc1CN(C)C(=O)C1CC(=O)N(C2CCCC2)C1` (centres undefined), the inhibition (viability loss, TRAIL sensitization) was -13.6%.
To `O=C(O)c1c(NC(=O)N2CCCC2)sc2c1CCCC2` belongs 1.53%.
On to `CC(=O)N1CCCc2cc(S(=O)(=O)N3CCCC(C(=O)N4CCN(c5cccc(Cl)c5)CC4)C3)ccc21` (centres undefined), for which the inhibition (viability loss, TRAIL sensitization) was 35.8%.
For `O=C(NCc1ccccn1)[C@@H]1CCCN1C(=O)[C@@H]1CCCN1C(=O)c1ccccc1`, the inhibition (viability loss, TRAIL sensitization) was -14%.
For the molecule `CC(C)NC(=O)N1CCN(c2ccncc2S(=O)(=O)N2CCCCC2)CC1`, the inhibition (viability loss, TRAIL sensitization) was -3.19%.
For `CNC(=O)n1ccc(C(=O)N2CCCCC2)n1`, the inhibition (viability loss, TRAIL sensitization) was -8.01%.
As for `CC(C)Oc1ccc(/C=C(\NC(=O)/C=C/c2ccco2)C(=O)NCCc2nc3ccccc3[nH]2)cc1`, the inhibition (viability loss, TRAIL sensitization) is -11.3%.
In the case of `O=C(NC1CCCCC1)C(c1cc2ccccc2o1)n1c(=O)c(-c2ccco2)nc2ccccc21` (centres undefined), the inhibition (viability loss, TRAIL sensitization) is 1.96%.
In the case of `COc1ccc(CC(N)c2csc(NC(=O)NC(c3ccccc3)c3ccccc3)n2)cc1` (centres undefined), the inhibition (viability loss, TRAIL sensitization) was 44.6%.
Regarding `CCOc1ccccc1/C=N/Nc1nc2ccccc2o1`, the inhibition (viability loss, TRAIL sensitization) is -8.7%.
For the molecule `NC(=O)COc1ccc(/C=N/NC(=O)C2CCCN2S(=O)(=O)c2ccc(Cl)cc2)cc1` (centres undefined), the inhibition (viability loss, TRAIL sensitization) is -8.47%.
As for `O=C(c1cc2c(s1)CCC2)N1CCN(c2ccccc2)CC1`, the inhibition (viability loss, TRAIL sensitization) is -1.76%.
Regarding `Cn1c(NCc2cccnc2)nc2cc(-c3ccc(F)cc3)sc2c1=O`, the inhibition (viability loss, TRAIL sensitization) is 12.2%.
On to `C[C@H]1NS(=O)(=O)c2cc(Cl)ccc2O[C@@H]1c1ccccc1`, for which the inhibition (viability loss, TRAIL sensitization) is 11.6%.
In the case of `C[C@H]1COc2cc(N3CCSCC3)ccc2S(=O)(=O)N1`, the inhibition (viability loss, TRAIL sensitization) is -6.12%.
As to `CCn1c(NC(=O)c2nn(C)cc2Br)nc2ccccc21`, the inhibition (viability loss, TRAIL sensitization) was 16.9%.
`O=C(/C=C/Nc1ccc(S(=O)(=O)Nc2cnc3ccccc3n2)cc1)c1cccnc1`: the inhibition (viability loss, TRAIL sensitization) was -7.32%.
As to `Cc1cc2cc3c(cc2nc1SCC(=O)Nc1c(C)cccc1C)CCC3`, the inhibition (viability loss, TRAIL sensitization) is 3.78%.
With `C=CC(COCc1ccccc1)N(CC(=O)OC)S(=O)(=O)c1cc(Br)ccc1OC` (centres undefined), the inhibition (viability loss, TRAIL sensitization) was 2.56%.
On to `COc1ccc(NC(=O)c2ccc(OC)cc2)cc1`, for which the inhibition (viability loss, TRAIL sensitization) is 50.5% (active).
For the molecule `COc1ccc2oc(N)nc2c1`, the inhibition (viability loss, TRAIL sensitization) was 4.55%.
For `COc1ccc(/C=N/Nc2ccccc2C(=O)O)cc1`, the inhibition (viability loss, TRAIL sensitization) is 55.9% (active).
Regarding `COc1ccc(C(N)c2csc(NC(=O)Nc3cccc(C(F)(F)F)c3)n2)cc1` (centres undefined), the inhibition (viability loss, TRAIL sensitization) is 25.4%.
On to `CC(O)c1nc2c(c(=O)n(C)c(=O)n2C)n1C` (centres undefined), for which the inhibition (viability loss, TRAIL sensitization) was -4.64%.
To `COc1ccc(S(=O)(=O)N2CCCC(C(=O)NCCCn3ccnc3)C2)cc1OC` (centres undefined) belongs -12.7%.
Turning to `N#Cc1ccc(C(=O)Nc2nc(-c3cccs3)c(C(=O)C(F)(F)F)s2)cc1`, the inhibition (viability loss, TRAIL sensitization) was 53.5% (active).
In the case of `CC1(C(=O)NS(=O)(=O)C2CC2)CCCN(C(=O)CSc2ccccc2)C1` (centres undefined), the inhibition (viability loss, TRAIL sensitization) is -10.3%.
For the molecule `CC(=O)c1c(O)cc2n(c1=O)-c1ccc(Cl)cc1C2(C)C`, the inhibition (viability loss, TRAIL sensitization) was 5.66%.
Take `O=C(COC(=O)/C=C/c1ccc(OC(F)F)cc1)NC1CCCCC1`: the inhibition (viability loss, TRAIL sensitization) was -8.42%.
On to `O=C(c1cc2ccccc2o1)N1CCN(c2cccc(C(F)(F)F)c2)CC1`, for which the inhibition (viability loss, TRAIL sensitization) is -2.4%.
On to `Cn1nc(-c2ccccc2)c(CSc2cccc(Cl)c2)c1Cl`, for which the inhibition (viability loss, TRAIL sensitization) is 6.33%.
The same measure for `COc1ccc(C(=O)NCC[N+](C)(C)C)cc1`: -3.08%.
Regarding `C#CCNc1ccc(C(=O)OCC)cc1`, the inhibition (viability loss, TRAIL sensitization) is 3.56%.
On to `Cc1cc(C)c(S(=O)(=O)NN=C2c3ccccc3[C@H]3Cc4csc[n+]4[C@@H]23)c(C)c1`, for which the inhibition (viability loss, TRAIL sensitization) is -3.55%.

Source of the values: PubChem BioAssay AID624354 (Sanford-Burnham Center for Chemical Genomics, 2012).
